# Sampled rows, rich in hits. Any-hit rate of the full collection: about 31%.
# CYP2C9 inhib – blocks human cytochrome P450 2C9; CYP2C9 Supersomes, luciferin-H conversion, luminescence; inhibition, % at 5 µM; 20% of 96,000 active; AID 777;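 active = blocking of liver enzyme CYP2C9 beyond about 50% at 5 µM, limit read from the data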
# CYP2C9 act – increases human cytochrome P450 2C9 activity. recombinant CYP2C9, luciferin-H conversion, luminescence; stronger effect = higher value; factor 1 = untreated enzyme, 0 = blocked. activation factor at 5 µM. 1.4% of 96,000 active;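 active = activation factor of 2 or more for CYP2C9 at a 5 µM dose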;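 note: 0 = sulfaphenazole-blocked wells and 1 = vehicle-only wells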
# CYP2C19 act – increases human CYP2C19 enzyme activity | 96,000 tested, under 10 active | activation factor at 5 µM | recombinant CYP2C19, luciferin-H EGE luminescence; stronger effect = higher value; 0 = fully inhibited enzyme, 1 = untreated enzyme | AID 1025;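 active = activation factor of at least 2 at 5 µM in the primary screen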;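 note: 0 = wells with 2.5 mM tranylcypromine and 1 = vehicle-only wells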
# CYP2C19 inhib – inhibitors of human CYP2C19. 21% of 96,000 active. CYP2C19 Supersomes, luciferin-H EGE luminescence, 30 min. inhibition, % at 5 µM. P33261;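 active = CYP2C19 inhibition above a set limit at 5 µM in the primary screen, cut at about 50% in these data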;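 note: plate controls were negative control wells for no effect and 2.5 mM tranylcypromine positive control for full effect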
# PLAP activator – activators of human placental alkaline phosphatase | activation fold at 20 µM | 1.2% of 96,000 active | P05187 | purified PLAP enzyme, luminescent substrate read-out; stronger effect = higher value; in the data active = activation fold above about 2
# Target sequence (P05187 whole entry, looked up): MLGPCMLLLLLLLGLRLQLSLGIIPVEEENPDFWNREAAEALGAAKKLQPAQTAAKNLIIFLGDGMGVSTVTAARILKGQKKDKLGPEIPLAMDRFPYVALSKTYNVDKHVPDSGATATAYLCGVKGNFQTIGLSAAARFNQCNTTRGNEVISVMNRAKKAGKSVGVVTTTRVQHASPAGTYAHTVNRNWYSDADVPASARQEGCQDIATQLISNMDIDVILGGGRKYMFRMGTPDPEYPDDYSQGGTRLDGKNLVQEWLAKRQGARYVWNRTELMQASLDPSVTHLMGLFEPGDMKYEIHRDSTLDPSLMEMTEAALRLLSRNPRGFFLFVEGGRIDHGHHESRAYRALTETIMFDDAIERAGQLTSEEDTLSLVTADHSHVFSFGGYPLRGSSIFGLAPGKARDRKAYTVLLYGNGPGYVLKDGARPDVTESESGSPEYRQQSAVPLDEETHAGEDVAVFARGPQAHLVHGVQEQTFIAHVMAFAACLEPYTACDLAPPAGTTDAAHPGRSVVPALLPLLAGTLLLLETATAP
# * hit, by the source's call.
SMILES,CYP2C9 inhib,CYP2C9 act,CYP2C19 act,CYP2C19 inhib,PLAP activator
CC1CCCCC1N1CCN(C(=O)c2cccc(F)c2)CC1 (configuration not stated),2,1,1,3,1.2
O=C(CNS(=O)(=O)c1cccs1)N1CCCC1,-4,1,0.9,10,0.9
O=C(NC1CCCc2ccccc21)C1CCC(CNS(=O)(=O)c2cccc3nsnc23)CC1 (configuration not stated),-2,1,1.1,-6,0.9
CCCCn1c(=O)n(CC(=O)Nc2ccc(C)c(Cl)c2)c(=O)c2c1ncn2Cc1ccco1,62*,0.4,0.5,51*,1
CC(=O)N(C)c1ccc(OCC(O)Cn2c3ccc(Cl)cc3c3cc(Cl)ccc32)cc1 (configuration not stated),54*,0.5,0.7,31,1.6
CSc1nc2[nH]c3c(c2c2ncnn12)CCCC3,20,0.8,0.9,8,0.6
O=C(Nc1nc(-c2ccc(S(=O)(=O)N3CCCCCC3)cc2)cs1)c1ccccc1,72*,0.3,0.8,24,1.1
Cc1ccc(NC2c3ncccc3C(=O)N2Cc2ccc(F)cc2)cc1 (configuration not stated),53*,0.5,0.7,32,1.1
Cc1ccc(C)c(N2CCN(C(=O)CC3Sc4ccccc4NC3=O)CC2)c1 (configuration not stated),51*,0.5,0.3,71*,1.1
N#Cc1ccc(CSc2nnc(NC(=O)CN3C(=O)C4CC=CCC4C3=O)s2)cc1 (configuration not stated),20,0.8,0.9,13,1.5
Cc1ccc(C)c(OCCn2cc(/C=C(\C#N)C(=O)NCc3cccs3)c3ccccc32)c1,78*,0.2,0.9,13,0.8
CN(C(=O)c1cccc(C#N)c1)c1nnc(C2CCCO2)s1 (configuration not stated),6,0.9,1,1,1.1
Cn1c(=O)c2c(SCc3c(F)cccc3Cl)nc(CC(C)(C)C)nc2n(C)c1=O,32,0.7,1,3,1.2
Cc1ccc(CNC(=O)c2cn(C3CCCC3)c(=O)c3c2c2ccccc2n3C)o1,24,0.8,0.9,6,1.5
CCCCOC(=O)CSc1n[nH]c(=O)[nH]c1=O,17,0.8,0.9,7,0.9
COc1ccccc1CN(CC(=O)NCc1ccco1)C(=O)CNS(=O)(=O)c1ccc(C)cc1,28,0.7,0.8,22,1.2
O=C(c1ccco1)N1CCN(S(=O)(=O)c2ccc(S(=O)(=O)NC3CCCC3)cc2)CC1,14,0.9,1,-5,0.9
Cc1cc(C)cc(-c2nc(-c3ccncc3)no2)c1,30,0.7,0.2,83*,1.4
Cn1c(C(=O)OCC(=O)NCc2cccs2)cc2sccc21,66*,0.3,0.5,51*,0.7
COC(=O)c1sc(NC(=O)c2ccc(Cn3cc(Cl)cn3)o2)c(C#N)c1C,75*,0.3,0.5,47,1.4
CCCCNC(=O)OC(C)CNC(=O)Oc1cccc(C)c1 (configuration not stated),10,0.9,0.8,22,1.1
CCn1ncc(/C=N/NS(=O)(=O)c2ccc(Cl)cc2)c1C,88*,0.1,0.3,67*,1
C/C(Cl)=C/Cn1c(NCCCn2ccnc2)nc2c1c(=O)[nH]c(=O)n2C,90*,0.1,0.5,52*,0.9
O=C(COc1ccccc1)Nc1cccc(-c2nnc(-c3ccccc3)o2)c1,53*,0.5,0.6,35,1.1
CCCc1cc(=O)oc2cc(C)cc(OC(=O)c3ccco3)c12,3,1,0.9,8,0.8
SMILES,CYP2C9 inhib,CYP2C9 act,CYP2C19 act,CYP2C19 inhib,PLAP activator
COc1ccccc1N1CCN(Cc2nc(N)nc(Nc3ccc(C)cc3)n2)CC1,1,1,0.5,49,1.1
CSc1nc2ccc(N3C(=O)C4CCCCC4C3=O)cc2s1 (configuration not stated),15,0.8,0.9,10,1
O=C(Nc1ccc2c(c1)OCCO2)C1CCN(c2nnnn2-c2ccccc2)CC1,25,0.8,0.9,13,1
Cc1nonc1NC(=O)CSc1ccc(-c2ccccc2)nn1,64*,0.4,0.5,50,1
NC(=O)Cn1c(=O)n(Cc2ccco2)c(=O)c2c3c(sc21)CCCCC3,18,0.8,0.8,21,1
O=C(CSC1CCCCC1)Nc1nccs1,42,0.6,0.2,84*,1
Cc1ccc(OC(=O)c2cccc(C(=O)Oc3ccc(C)cc3)n2)cc1,-16,1.2,1.2,-16,1
Cc1cccc2cc(CN(Cc3ccc(F)cc3)Cc3nnnn3C3CCCC3)c(=O)[nH]c12,14,0.9,1.1,-5,1
